Measured values: PubChem BioAssay AID1159580 (chemical genetic matrix, 2015)
Several values for one entry are separate records, joined by “and”; a condition that tells them apart may be missing. Equal values may be shown once. Out of some 5,500 compounds screened, about 2,000 (36%) were called active. Inconclusive results (about 18%) are left out. No stated cut-off is given here; in the data, active means normalized growth mostly below about 0.91 (no sharp cut-off); inconclusive means no clear call, values can overlap the other calls; inactive means mostly above about 0.92. The list shows a part of the results.

Assay: chemical genetic growth profiling, strain panel (AID 1159580);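 further: tested at 20 µM; growth read once vehicle control cultures reached saturation at 30 °C; 1 = growth at the plate median or of vehicle wells; lower values mean less growth of the strain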
Settings: S. cerevisiae deletion strains, growth OD
[1] = locus YAL013W, strain DEP1, active compounds read low
[2] = locus YBR229C, strain ROT2, active compounds read low
[3] = locus YDL101C, strain DUN1, active compounds read low
[4] = locus YDR150W, strain NUM1, active compounds read low
[5] = locus YEL061C, strain CIN8, active compounds read low
[6] = locus YHR030C, strain SLT2, active compounds read low
[7] = locus YJL187C, strain SWE1, active compounds read low
[8] = locus YJR043C, strain POL32, active compounds read low
[9] = locus YJR075W, strain HOC1, active compounds read low
[10] = locus YLR039C, strain RIC1, active compounds read low
[11] = locus YLR262C, strain YPT6, active compounds read low
[12] = locus YMR263W, strain SAP30, active compounds read low

Measured: normalized growth

Cc1ccc2c(c1)N(CCO)C(C)(C)CC2C (centres undefined)
inactive: [1] 1 | [2] 0.997 | [3] 0.97 | [4] 0.909 | [5] 1.03 | locus YGR078C, strain PAC10, active compounds read low 0.986 | [6] 0.982 | locus YHR087W, strain rtc3, active compounds read low 0.961 | [7] 1 | [8] 0.98 | [9] 0.975 | [10] 0.969 | locus YLR058C, strain SHM2 (second series), active compounds read low 0.988 | locus YLR085C, strain ARP6, active compounds read low 1.03 | [11] 0.955 | locus YML094W, strain GIM5, active compounds read low 0.993 | locus YMR219W, strain ESC1, active compounds read low 0.987 | [12] 0.997 | locus YNL153C, strain GIM3, active compounds read low 1 | locus YNL298W, strain CLA4 (second series), active compounds read low 1.04 | locus YNL322C, strain KRE1, active compounds read low 1 | locus YNR030W, strain Alg12, active compounds read low 0.986 | locus YOL006C, strain TOP1, active compounds read low 1.02 | locus YPL055C, strain LGE1, active compounds read low 0.962 | locus YPL241C, strain CIN2, active compounds read low 0.998 | locus YPR135W, strain CTF4, active compounds read low 0.953

COc1cc(OC)c(OC)cc1C=O
inactive: [1] 0.991 | locus YAL021C, strain ccr4, active compounds read low 1.01 | locus YAL026C, strain drs2, active compounds read low 1 | locus YAL030W, strain snc1, active compounds read low 0.998 | locus YBL061C, strain skt5, active compounds read low 0.991 | locus YBR009C, strain hhf1, active compounds read low 0.993 | locus YBR021W, strain FUR4, active compounds read low 1.03 | locus YBR023C, strain chs3, active compounds read low 0.991 | locus YBR171W, strain sec66, active compounds read low 0.991 | [2] 1.01 | locus YBR231C, strain swc5, active compounds read low 0.998 | locus YBR279W, strain paf1, active compounds read low 0.997 | locus YCL011C, strain gbp2, active compounds read low 1 | locus YCL016C, strain dcc1, active compounds read low 0.995 | locus YCL029C, strain bik1, active compounds read low 0.972 | locus YCL061C, strain MRC1, active compounds read low 0.996 | locus YCL069W, strain vba3, active compounds read low 0.999 | locus YCR088W, strain abp1, active compounds read low 0.999 | locus YDL005C, strain med2, active compounds read low 0.985 | locus YDL035C, strain GPR1, active compounds read low 1.01 | locus YDL040C, strain nat1, active compounds read low 0.998 | locus YDL074C, strain BRE1, active compounds read low 1 | [3] 1.02 | locus YDL185W, strain tfp1, active compounds read low 0.94 | locus YDL192W, strain arf1, active compounds read low 0.997 | locus YDR001C, strain nth1, active compounds read low 0.999 | locus YDR069C, strain doa4, active compounds read low 0.991 | locus YDR101C, strain arx1, active compounds read low 0.989 | locus YDR137W, strain rgp1, active compounds read low 0.973 | [4] 0.991 | locus YDR159W, strain sac3, active compounds read low 1 | locus YDR162C, strain NBP2, active compounds read low 1.06 | locus YDR195W, strain ref2 1.01 | locus YDR297W, strain sur2, active compounds read low 0.989 | locus YDR318W, strain mcm21, active compounds read low 0.994 | locus YDR334W, strain swr1, active compounds read low 0.987 | locus YDR335W, strain msn5, active compounds read low 1 | locus YDR388W, active compounds read low 0.988 | locus YDR392W, strain spt3, active compounds read low 0.999 | locus YDR502C, strain sam2, active compounds read low 0.995 | locus YEL003W, strain gim4, active compounds read low 0.999 | locus YEL037C, strain rad23, active compounds read low 1 | locus YEL061C, strain CIN8 (second series), active compounds read low 1 | [5] 1.01 | locus YER015W, strain faa2, active compounds read low 0.997 | locus YER016W, strain bim1, active compounds read low 0.994 | locus YER110C, active compounds read low 0.968 | locus YER111C, strain swi4, active compounds read low 1 | locus YER155C, strain BEM2 (second series), active compounds read low 1 | locus YER155C, strain BEM2, active compounds read low 0.991 | locus YER167W, strain BCK2, active compounds read low 1.02 | locus YFR010W, strain ubp6, active compounds read low 0.999 | locus YGL078C, strain dbp3, active compounds read low 0.986 | locus YGL086W, strain mad1, active compounds read low 0.984 | locus YGL167C, strain pmr1, active compounds read low 1 | locus YGL173C, strain kem1, active compounds read low 0.997 | locus YGL227W, strain vid30, active compounds read low 0.992 | locus YGL240W, strain doc1, active compounds read low 1.02 | locus YGL248W, strain PDE1, active compounds read low 1.06 | locus YGL253W, strain hxk2, active compounds read low 0.992 | locus YGR135W, strain pre9, active compounds read low 1.03 | locus YGR252W, strain gcn5, active compounds read low 1.08 | locus YHR013C, strain ard1, active compounds read low 1.02 | locus YHR027C, strain rpn1, active compounds read low 0.994 | [6] 0.994 and 0.979 | locus YHR079C, strain IRE1 (second series), active compounds read low 0.987 | locus YHR079C, strain IRE1, active compounds read low 0.996 | locus YHR094C, strain hxt1, active compounds read low 1 | locus YHR129C, strain ARP1, active compounds read low 1.02 | locus YHR142W, strain chs7, active compounds read low 0.998 | locus YHR200W, strain rpn10, active compounds read low 0.978 | locus YIL066C, strain RNR3, active compounds read low 1.04 | locus YIL073C, strain SPO22, active compounds read low 0.955 | locus YIL125W, strain kgd1, active compounds read low 0.998 | locus YIR030C, strain dcg1, active compounds read low 0.99 | locus YJL092W, strain hpr5, active compounds read low 0.995 | locus YJL095W, strain BCK1 (second series), active compounds read low 0.99 | locus YJL095W, strain BCK1, active compounds read low 1.09 and 0.989 | locus YJL115W, strain asf1, active compounds read low 1 | locus YJL129C, strain trk1, active compounds read low 1 | locus YJL134W, strain LCB3, active compounds read low 0.987 | locus YJL154C, strain vps35, active compounds read low 0.995 | locus YJL164C, strain tpk1, active compounds read low 1 | locus YJL166W, strain qcr8, active compounds read low 1.01 | locus YJL168C, strain set2, active compounds read low 0.991 | locus YJL187C, strain SWE1 (second series), active compounds read low 1.04 | [7] 0.991 | [8] 0.986 | locus YJR066W, strain TOR1, active compounds read low 0.916 | [9] 1.01 | locus YKL009W, strain mrt4, active compounds read low 0.972 | locus YKL068W, active compounds read low 0.985 | locus YKL085W, strain MDH1 (second series), active compounds read low 0.988 | locus YKL085W, strain MDH1, active compounds read low 0.988 | locus YKL160W, strain elf1, active compounds read low 1 | locus YKR001C, strain vps1, active compounds read low 1.02 | locus YKR026C, strain gcn3, active compounds read low 0.994 | locus YKR091W, strain srl3, active compounds read low 0.997 | locus YLL001W, strain dnm1, active compounds read low 1.01 | locus YLL026W, active compounds read low 0.99 | locus YLL041C, strain sdh2, active compounds read low 0.996 | locus YLR027C, strain aat2, active compounds read low 1.01 | [10] 0.989 | locus YLR058C, strain SHM2, active compounds read low 1.03 | locus YLR102C, strain apc9, active compounds read low 0.971 | locus YLR113W, strain HOG1, active compounds read low 1.01 | locus YLR221C, strain rsa3, active compounds read low 0.992 | locus YLR258W, strain gsy2, active compounds read low 1 | locus YLR262C, strain YPT6 (second series), active compounds read low 0.985 | [11] 1.02 | locus YLR268W, strain sec22, active compounds read low 0.97 | locus YLR320W, strain mms22, active compounds read low 0.995 | locus YLR330W, strain CHS5, active compounds read low 1.01 | locus YLR342W, strain FKS1 (second series), active compounds read low 1.05 | locus YLR342W, strain FKS1, active compounds read low 0.997 | locus YLR357W, strain rsc2, active compounds read low 0.957 | locus YLR370C, strain arc18, active compounds read low 0.997 | locus YLR371W, strain rom2, active compounds read low 0.993 | locus YLR384C, strain iki3, active compounds read low 1.01 | locus YLR418C, strain cdc73, active compounds read low 1.02 | locus YML016C, strain PPZ1, active compounds read low 1.01 | locus YML032C, strain rad52, active compounds read low 1.04 | locus YML120C, strain ndi1, active compounds read low 0.999 | locus YML124C, strain tub3, active compounds read low 0.984 | locus YMR058W, strain fet3, active compounds read low 1 | locus YMR078C, strain ctf18, active compounds read low 0.982 | locus YMR125W, strain sto1, active compounds read low 0.991 | locus YMR129W, active compounds read low 0.989 | locus YMR205C, strain PFK2, active compounds read low 1 | locus YMR223W, strain ubp8, active compounds read low 1 | locus YMR231W, strain pep5, active compounds read low 0.989 | [12] 1.01 | locus YMR307W, strain GAS1, active compounds read low 1.09 | locus YNL067W, strain RPL9B, active compounds read low 1.04 | locus YNL071W, strain lat1, active compounds read low 1 | locus YNL183C, strain NPR1, active compounds read low 0.946 | locus YNL209W, strain ssb2, active compounds read low 0.996 | locus YNL233W, strain BNI4, active compounds read low 1.06 | locus YNL248C, strain rpa49, active compounds read low 1 | locus YNL250W, strain rad50, active compounds read low 0.964 | locus YNL271C, strain bni1, active compounds read low 0.982 | locus YNL298W, strain CLA4, active compounds read low 0.987 | locus YNL307C, strain MCK1, active compounds read low 0.999 | locus YNL322C, strain KRE1 (second series), active compounds read low 1 | locus YNR049C, strain mso1, active compounds read low 0.992 | locus YNR052C, strain pop2, active compounds read low 0.995 | locus YOL012C, strain htz1 2.03 | locus YOL147C, strain pex11, active compounds read low 1 | locus YOR001W, strain rrp6, active compounds read low 0.998 | locus YOR061W, strain CKA2, active compounds read low 1.01 | locus YOR069W, strain VPS5, active compounds read low 0.989 | locus YOR070C, strain gyp1, active compounds read low 0.979 | locus YOR080W, strain dia2, active compounds read low 0.987 | locus YOR083W, strain WHI5, active compounds read low 1 | locus YOR106W, strain vam3, active compounds read low 1.01 | locus YOR136W, strain idh2, active compounds read low 0.981 | locus YOR144C, strain elg1, active compounds read low 1 | locus YOR184W, strain ser1, active compounds read low 0.993 | locus YOR231W, strain MKK1, active compounds read low 1 | locus YOR265W, strain rbl2, active compounds read low 0.993 | locus YOR270C, strain vph1, active compounds read low 1.01 | locus YOR290C, strain snf2, active compounds read low 1 | locus YOR316C, strain cot1, active compounds read low 0.99 | locus YPL051W, strain arl3, active compounds read low 0.992 | locus YPL078C, strain atp4, active compounds read low 1 | locus YPL106C, strain sse1, active compounds read low 0.958 | locus YPL240C, strain hsp82, active compounds read low 0.992 | locus YPL256C, strain CLN2, active compounds read low 0.976 | locus YPR119W, strain clb2, active compounds read low 0.974 | locus YPR141C, strain kar3, active compounds read low 0.975 | locus YPR163C, strain tif3, active compounds read low 0.981 | locus YPR167C, strain met16, active compounds read low 0.971 | strain wtn01, active compounds read low 0.978
